Measurements: PubChem BioAssay AID651710 (Broad Institute, 2012)
Several values for one entry are separate records, joined by “and”; a condition that tells them apart may be missing. Equal entries are not always repeated. About 1,600 (0.44%) of roughly 360,000 compounds were called active.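 The calls were made as follows: active = every replicate showing at least 50% inhibition; inconclusive = mean inhibition at least 50% but not in every replicate; inactive = the rest.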 For the sample, actives were picked, then their nearest neighbours and some compounds at random. Some structures have more than one record in an assay (separate samples or runs), and their calls can disagree.

These compounds were tested against DNA repair protein RAD52 homolog (Homo sapiens) (UniProt P43351) (assay: blockers of RAD52 strand annealing activity – biochemical, FRET, single point, set 2, primary screen (AID 651710)). Conditions: recombinant RAD52 DNA annealing, FRET fluorescence; at 18.7 µM; stronger effect = higher value.
Sequence of DNA repair protein RAD52 homolog (Homo sapiens) (P43351 whole entry, looked up): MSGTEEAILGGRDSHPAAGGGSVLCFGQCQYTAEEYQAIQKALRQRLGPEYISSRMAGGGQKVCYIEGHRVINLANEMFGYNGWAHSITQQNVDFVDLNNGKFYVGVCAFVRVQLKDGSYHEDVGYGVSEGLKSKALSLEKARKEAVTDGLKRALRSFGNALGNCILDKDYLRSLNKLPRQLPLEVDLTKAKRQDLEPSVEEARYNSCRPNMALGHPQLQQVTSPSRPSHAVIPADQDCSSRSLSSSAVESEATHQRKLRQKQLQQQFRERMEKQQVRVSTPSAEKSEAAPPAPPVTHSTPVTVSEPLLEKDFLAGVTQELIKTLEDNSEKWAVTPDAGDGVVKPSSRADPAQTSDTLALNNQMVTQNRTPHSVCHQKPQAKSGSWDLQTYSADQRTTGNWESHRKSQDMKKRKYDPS

inhibition, 73.9% (active) and 22.4% (inactive):
N#Cc1cccc(-c2ccc(C3[C@H]4CNC[C@@H]3N4S(=O)(=O)c3ccc(-c4ccccc4)cc3)cc2)c1 (stereo partly specified)

inhibition, active:
COc1ccccc1C#Cc1ccc([C@@H]2[C@H](CO)N3CCCCN(C(=O)C4CCCC4)C[C@@H]23)cc1 71%
CC(=O)Nc1cc(-c2ccc(N3CCN(C)CC3)cc2)cn2c(-c3cccc(C(=O)N(C)C)c3)cnc12 79.7%
COc1ccc2c3c(n(C)c2c1)[C@@H](CO)NCC31CCN(CC2CC2)CC1 55.9%
COc1ccccc1C#Cc1cnc2c(c1)C(=O)N([C@@H](C)CO)C[C@@H](C)[C@@H](CN(C)C(=O)CN(C)C)O2 51.1%
CN(Cc1ccccc1F)c1cc2c(c3c1ccn3C)C1CCC2O1 (stereo unspecified) 61%
CN1CCC(CN)(N2CCN(c3ccccc3)CC2)CC1 83.9%
COc1cccc(CNc2nc(NCc3cccs3)nc3ccsc23)c1 63.7%
CCCN(C)C[C@@H]1OCCCC[C@@H](C)Oc2ccc(NC(=O)Nc3ccc(C(F)(F)F)cc3)cc2C(=O)N([C@H](C)CO)C[C@H]1C 61.7%

inhibition, inactive:
COc1ccc(NC(=O)Nc2cccc3c2O[C@H](CN(C)C(=O)Nc2ccc(F)cc2)[C@@H](C)CN([C@@H](C)CO)C3=O)cc1 -2.48%
COCC(=O)N(C)C[C@H]1Oc2cc(C#C[C@@H](C)O)ccc2S(=O)(=O)N([C@@H](C)CO)C[C@@H]1C -1.74%
Cc1c(C)n(Cc2ccc(Cl)cc2)c2ccc(C(=O)NCCCN3CCOCC3)cc12 -12.7%
CCCC#Cc1ccc([C@H]2[C@@H](CO)N3CCCCN(C(=O)c4ccc5c(c4)OCO5)C[C@@H]23)cc1 -42.9%
COc1ccc(NC(=O)Nc2ccc3c(c2)C(=O)N([C@@H](C)CO)C[C@@H](C)[C@H](CN(C)S(=O)(=O)c2cccs2)O3)cc1 -4.93%
CC(=O)c1cccc(-c2cnc3c(NC=O)cc(-c4ccc(N(C)C)cc4)cn23)c1 -47.5%
C[C@@H]1CCCCO[C@H](CN(C)C(=O)CCCN(C)C)[C@H](C)CN([C@@H](C)CO)C(=O)c2cc(NS(=O)(=O)c3ccccc3)ccc2O1 13.8%
C[C@H](CO)N1C[C@H](C)[C@@H](CN(C)Cc2ccc(Cl)c(Cl)c2)Oc2ccc(NC(=O)Cn3cnnn3)cc2CC1=O 5.4%
CCS(=O)(=O)N1CCC2(CC1)CN[C@H](CO)c1c2c2ccc(OC)cc2n1C 5.49%
CN(C)C(=O)C[C@@H]1C[C@@H]2c3cc(NC(=O)c4ccc5c(c4)OCO5)ccc3O[C@@H]2[C@H](CO)O1 5.11%
CN1c2ccc(-c3ccc(C#N)cc3)cc2[C@@H]2[C@@H](CCN2S(=O)(=O)c2cccc(F)c2)[C@@H]1CO 8.85%
CO[C@H]1CN(C)C(=O)c2ccc(NC(=O)Nc3ccc(F)cc3)cc2OC[C@@H](C)NC[C@H]1C -5.12%
CCN(CC)CCC(c1cc(OC)c(OC)c(OC)c1)c1c(OC)cc(OC)c2c(-c3ccccc3)cc(=O)oc12 (stereo unspecified) 46.3%
CN(C)CC(=O)N1[C@@H](C#N)[C@@H](c2ccccc2-c2ccccc2F)[C@@H]1CO -4.36%
Cc1ccc2c(c1)C1CN(C)CCC1N2C(=S)Nc1ccc(OC(F)F)cc1 (stereo unspecified) -9.14%
CO[C@H]1CN(C)C(=O)c2cc(NC(=O)Nc3ccccc3F)ccc2OC[C@H](C)N(C)C[C@H]1C 4.64%
COc1ccccc1C#Cc1cnc2c(c1)C(=O)N([C@@H](C)CO)C[C@@H](C)[C@H](CN(C)C(=O)CN(C)C)O2 42.2%
CN(C)C(=O)C[C@H]1CC[C@H](NC(=O)NC2CCCC2)[C@@H](CO)O1 -3.59%
C[C@@H]1CCCCO[C@@H](CN(C)S(=O)(=O)c2ccc(F)cc2)[C@@H](C)CN([C@@H](C)CO)C(=O)c2cc(NS(=O)(=O)c3cccs3)ccc2O1 -29.4%
CN(C)CC(=O)Nc1ccc2c(c1)[C@@H]1C[C@H](CC(=O)NCc3ccc(-c4ccccc4)cc3)O[C@@H](CO)[C@@H]1O2 43.1%
Clc1ccccc1Nc1nc(NCc2cccs2)nc2ccsc12 -19.9%
O=C(C[C@@H]1C=C[C@@H](NC(=O)C2CCC2)[C@H](CO)O1)NCC1CC1 -2.1%
CCN(CC)CCNC(=O)c1ccc(NC(=O)c2c(F)cccc2Cl)cc1 -8.76%
O=C(/C=C/c1ccc(Cl)cc1)Nc1ccc(Br)cn1 -0.893%
CO[C@H]1CN(C)C(=O)c2ccc(NC(C)=O)cc2OC[C@H](C)N(CC2CC2)C[C@@H]1C 5.82%
Cc1nc2ccccc2c2oc(C(=O)NCCCN3CCC(C)CC3)cc12 24.5%
CNC(=O)c1cccc2nc3ccccc3nc12 2.55%
CCc1ccc(S(=O)(=O)NCC(O)COc2ccc(OC)cc2)cc1 (stereo unspecified) -8.48%
COCC#Cc1ccc2c(c1)O[C@@H](CN(C)C(=O)Nc1ccccc1F)[C@H](C)CN([C@H](C)CO)S2(=O)=O 11.1%
Cc1ccc(S(=O)(=O)N2C[C@H](O)COC[C@@H]3O[C@@H](CC(=O)NCC4CCCCC4)CC[C@H]32)cc1 37.6%
C[C@@H]1CN([C@@H](C)CO)C(=O)Cc2cc(NC(=O)Nc3ccc4c(c3)OCO4)ccc2O[C@H]1CN(C)S(=O)(=O)c1ccccc1 2.34%
CN1CCC[C@@H]1CCO[C@](C)(c1ccccc1)c1ccc(Cl)cc1 27.4%
N#C[C@@H]1[C@@H](c2ccccc2C2=CCCC2)[C@H](CO)N1C(=O)NC1CCCC1 -0.746%
CO[C@H]1CN(C)C(=O)c2cc(NC(=O)NC(C)C)ccc2OC[C@H](C)N(C(=O)CN(C)C)C[C@H]1C -12.8%
Cc1occc1C(=O)N/N=C/c1ccc(-c2cccc([N+](=O)[O-])c2)o1 -14%
O=C(c1ccccc1)N1CCN(c2cc(-c3ccccc3)nc3cc(-c4cccc(Cl)c4)nn23)CC1 -9.17%
COc1cccc(C(=O)Nc2ccc3c(c2)C(=O)N(C)C[C@@H](OC)[C@H](C)CN(C(=O)C2CCOCC2)[C@H](C)CO3)c1 -0.027%
